Several values for one entry are separate records, joined by “and”; a condition that tells them apart may be missing. Identical values can stand only once. Results filed as inconclusive are left out. Entries that show only a call come without a potency. Activity calls are given as the source filed them. The call rests on the fitted dose curve; in most records, active means well fitted cell-killing curve with a large enough effect in the repeat runs; inconclusive means weak or mixed curves, or effect the other way; inactive means flat fitted curve, though single readings scatter.
Test: cAMP Responsive Elements (CRE) small molecule antagonists, cell-based qHTS assay: qHTS cell viability counter screen (AID 2060913); further: nearly all actives have a fitted effect of over 40% in size
Settings: CRE-bla HEK293T viability, CellTiter-Glo luminescence, 5 h; series mostly up to 92.4 µM
Excerpt: U.S. Tox21 Program National Center for Advancing Translational Sciences [NCATS] Division of Preclinical Innovation [DPI] U.S. Environmental Protection Agency [EPA] National Institutes of Environmental Health Sciences [NIEHS] National Toxicology Program [NTP] U.S. Food and Drug Administration [FDA] Tox21 Assay Overview: CREB (cyclic-AMP Responsive Element Binding Protein) is a cellular transcription factor. It binds to certain DNA sequences called cAMP Responsive Elements (CRE) and regulates the transcription of the genes. […] This cell line can be used to find agonists/antagonists of the cyclic AMP signaling pathway. The activation of the report gene under culture conditions can be detected by fluorescence intensity. This cell line has been used to screen the Tox21 10K compound library to identify agonists that induce oxidative stress. The cytotoxicity of the Tox21 compound library against the CRE-bla cell line was tested in parallel by measuring the cell viability using CellTiter-Glo assay (Promega, Madison, WI) in the same wells.
Tox21 Assay Protocol Summary: CRE-bla Hek 293T cells were suspended in assay medium (DMEM containing 10% dialyzed FBS, 0.1 mM NEAA, 1 mM sodium pyruvate and 25 mM HEPES) and dispensed at 2,000 cells/4 uL /well into 1536-well black wall/clear bottom plates using a Multidrop Combi (ThermoFisher Scientific, Waltham, MA) dispenser. After the assay plates were incubated at 37 C/5% CO2 for 18 hrs, 23 nL of compounds dissolved in DMSO, positive controls or DMSO only was transferred to the assay plate by a pintool workstation (Kalypsys, San Diego, CA), followed by addition of 1 uL of 1.25uM NKH477 (0.25 uM as final concentration) in assay medium using a Flying Reagent Dispenser (Aurora Discovery, San Diego, CA). The plates were incubated at 37 C and 5% CO2 for 3 hrs. Then 1 uL of LiveBLAzer B/G FRET substrate (Invitrogen, Carlsbad, CA) was added to each well using Bioraptr Flying Reagent Dispenser (FRD, Aurora Discovery, San Diego, CA). The plates were incubated at room temperature for 2 h, then fluorescence intensities were measured using an Envision plate reader (PerkinElmer, Shelton, CT) at Excitation 405nm, Emission 460nm and 530nm. The % activity was determined from the ratio of 460nm/530nm. For cell viability readout that measures cytotoxicity, 4 uL /well of CellTiter-Glo reagent was added into the assay plates using Bioraptr FRD. After 30 min incubation at room temperature, the luminescence intensity in the assay plates was measured using a ViewLux (PerkinElmer, Shelton, CT) plate reader.
Potency means the concentration at half of the fitted maximal effect.

SMILES	Potency
COCCOCCO	inactive
OCC(Br)CBr (stereo not given)	inactive
COC12CC[C@@]3(C[C@@H]1C(C)(O)C(C)(C)C)[C@H]1Cc4ccc(O)c5c4[C@@]3(CCN1CC1CC1)[C@H]2O5 (stereo not given in full)	60.7 µM (active)
CC(Cl)C(=O)O (stereo not given)	inactive
C[C@H]1[C@@H]2Cc3ccc(O)cc3[C@@]1(C)CCN2C	inactive
ClC1=C(Cl)[C@]2(Cl)[C@H]3[C@H]([C@@H]4C=C[C@H]3C4)[C@@]1(Cl)C2(Cl)Cl	inactive
CCN(C)N=O	inactive
CC(C)OC(=O)Nc1ccccc1	inactive
Cc1cccc([N+](=O)[O-])c1	inactive
O=[N+]([O-])c1c(Cl)c(Cl)c(Cl)c(Cl)c1Cl	inactive
CCOC(=O)C1(c2ccccc2)CCN(CCC(C#N)(c2ccccc2)c2ccccc2)CC1	inactive
CCN(CC)Cc1nccn1-c1ccc([N+](=O)[O-])cc1C(=O)c1ccccc1Cl	inactive
CCOP(=S)(S)OCC	inactive
O=c1oc2ccccc2c(O)c1C(CC(O)c1ccc(-c2ccc(Br)cc2)cc1)c1ccccc1 (stereo not given)	inactive
COc1cc2c(cc1OC)[C@@]13CCN4CC5=CCO[C@H]6CC(=O)N2[C@H]1[C@H]6[C@H]5C[C@H]43	inactive
CC(C)=CCN1CC[C@@]2(C)c3cc(O)ccc3C[C@@H]1[C@@H]2C	inactive
CC(C)(OO)c1ccccc1	inactive
CN(C)CCc1c[nH]c2ccccc12	inactive
C=CCOC(=O)c1ccccc1N	inactive
N#CC(C#N)=Cc1ccc(O)c(O)c1	inactive

SMILES	Potency
CCOP(=S)(OCC)Oc1cnc2ccccc2n1	inactive
CCCCCCC#N	inactive
CN(C)C(=O)C(c1ccccc1)c1ccccc1	inactive
COP(=O)(OC)O/C(=C\Cl)c1cc(Cl)c(Cl)cc1Cl	inactive
c1ccc2c(c1)CCNC2	inactive
O=C1C(Cl)=C(Cl)C(=O)c2ccccc21	inactive
ClCC1CO1 (stereo not given)	inactive
Cc1cc(Cl)ccc1OCC(=O)O	inactive
CC[C@@H](CO)NC(=O)[C@@H]1C=C2c3cccc4[nH]cc(c34)C[C@H]2N(C)C1	inactive
C[C@H](CN1CCOCC1)C(C(=O)N1CCCC1)(c1ccccc1)c1ccccc1	inactive
N#Cc1ccccc1Cl	inactive
COc1nc(C)nc(NC(=O)NS(=O)(=O)c2ccccc2Cl)n1	inactive
c1ccc(N2CCNCC2)cc1	inactive
CCCCCCCCCCCCCCCl	inactive
CC(C)(c1ccccc1)c1ccc(O)c(C(C)(C)c2ccccc2)c1	42.9 µM (active) and 54.5 µM (active)
COC(=O)NS(=O)(=O)c1ccc(N)cc1	inactive
Cc1c(Cl)c(=O)oc2cc(OP(=O)(OCCCl)OCCCl)ccc12	inactive
CCOCn1c(-c2ccc(Cl)cc2)c(C#N)c(Br)c1C(F)(F)F	inactive
Nc1ccc(Br)cc1	inactive
CCC(=O)OC1(c2ccccc2)CCN(C)CC1	inactive
